Screening results as filed in PubChem.
In the library only some 2.4% were active in any assay of this set; here they are far more common.
MCL1-BIM inh = inhibitors of MCL1 binding to BIM-BH3, primary screen, biochemical, fluorescence polarization | 320,000 compounds, 0.68% hits | GST-MCL1 / FITC-Bim-BH3 fluorescence polarization | inhibition, % at 10.9 µM;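 active = inhibition above the mean inhibition of all tested compounds plus 3 SD, set per campaign, cut at about 40% in these data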;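 also: 0% = DMSO wells and 100% = unlabeled Bim-BH3 peptide control; higher means more loss of mP so more displacement of Bim peptide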
Target sequence (Q07820 whole entry, looked up): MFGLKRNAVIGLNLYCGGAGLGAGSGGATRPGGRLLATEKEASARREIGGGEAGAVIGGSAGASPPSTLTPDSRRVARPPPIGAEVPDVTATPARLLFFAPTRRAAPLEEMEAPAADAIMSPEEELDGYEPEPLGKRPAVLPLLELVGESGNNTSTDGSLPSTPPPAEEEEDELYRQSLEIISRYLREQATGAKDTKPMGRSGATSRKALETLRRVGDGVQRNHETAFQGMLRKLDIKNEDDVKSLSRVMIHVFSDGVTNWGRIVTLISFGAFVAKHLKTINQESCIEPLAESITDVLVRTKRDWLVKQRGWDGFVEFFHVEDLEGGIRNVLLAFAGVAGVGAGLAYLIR
Mcl1-Bid inh = Mcl-1/Bid binding inhibitors, primary screen, biochemical, TR-FRET, 1536-well; 220,000 compounds, 0.97% hits; TR-FRET Mcl-1/Bid-Dy647 peptide binding; Induced myeloid leukemia cell differentiation protein Mcl-1 (Homo sapiens), Q07820; AID 1021, 2008; inhibition, % at 21.7 µM;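 active = compounds that cut the binding signal by more than half at the single screening dose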;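 also: His-tagged Mcl-1 with europium anti-His antibody binding Bid BH3 peptide; 0% = Mcl-1 plus peptide wells and 100% = peptide-only wells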
Mcl1-Noxa inh = Mcl-1/Noxa binding inhibitors, primary screen, biochemical, TR-FRET, 1536-well. Induced myeloid leukemia cell differentiation protein Mcl-1 (Homo sapiens), Q07820. TR-FRET Mcl-1/Noxa peptide binding, 2 h. inhibition, % at 21.7 µM. 220,000 compounds, 1.5% hits. AID 1022, 2008;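 active = compounds that cut the protein-peptide binding signal by more than 50% relative to plate controls in a single-dose test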;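 also: His-tagged Mcl-1 with rhodamine Noxa BH3 peptide and terbium anti-His antibody; 0% = Mcl-1 plus Noxa peptide wells and 100% = peptide-only wells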
zVAD death inh = inhibitors of zVAD-triggered necroptosis, primary screen, L929 cells; L929 zVAD necroptosis rescue, ATP luminescence, 24 h; with zVAD 60 µM; 220,000 compounds, 0.38% hits; viability rescue, % at 10 µM;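 active = activation, scaled between plate controls, above about 75%, limit read from the data; inactive = activation under that limit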;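 also: 0% = zVAD with DMSO and 100% = DMSO alone without zVAD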
Mcl-1 Bim block = inhibitors of Bim peptide binding to Mcl-1, primary screen, biochemical, bead-based flow cytometry, multiplex; inhibition, % at 10 µM; 190,000 compounds, 0.1% hits; Bim peptide-Mcl-1 binding; in the data active = inhibition above about 40%;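 also: 0% = no compound tracer wells and 100% = peptide blocker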
TNF death inh = inhibitors of TNF-alpha triggered necroptosis, primary screen, cell-based, Jurkat FADD-/-, single concentration; Jurkat FADD-/- TNF necroptosis rescue, ATP luminescence, 24 h; 0 = TNF only, 100 = no-TNF cells; activation (protection from cell death), % at 10 µM; 220,000 compounds, 0.068% hits;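 active = activation, meaning protection from cell death, of at least 50% relative to plate controls; inactive = activation below 50%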;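 also: necroptosis triggered by 40 ng/mL TNF-alpha added together with compound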
zVAD death conf = inhibitors of zVAD-triggered necroptosis in L929, confirmation, L929 cells, duplicate runs; activation (protection from necroptosis), % at 10 µM; 760 compounds, 16% hits; AID 463117, 2010; shares compounds with zVAD death inh; L929 zVAD-induced necroptosis rescue, ATP luminescence, 24 h;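 active = mean protection from necroptosis of at least 50% over duplicate tests; inactive = mean protection below 50%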;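 also: 0% = cells with zVAD alone and 100% = vehicle cells without zVAD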
* hit, by the source's call; . = no result shown.

SMILES	MCL1-BIM inh	Mcl1-Bid inh	Mcl1-Noxa inh	zVAD death inh	Mcl-1 Bim block	TNF death inh	zVAD death conf
Cc1ccc(C(=O)Nc2cccc(C(F)(F)F)c2)cc1NC(=O)c1nccn1C	-6	-12	-22	82*	.	4	10
CN1CCN(CCNC(=O)c2cc3c(=O)n(C)c4ccccc4c3n2C)CC1	-4	-12	22	78*	0	4	28
CCc1cccc2c(C(=O)COC(=O)c3ccc(O)cc3)c[nH]c12	-3	-12	14	77*	0	7	74*
COC(=O)C(CC(C)C)NC(=O)c1ccc(F)cc1 (stereo not given)	1	98*	-8	1	-2	1	.
C=C(C)COc1ccc2c(C)c(CCC(=O)N3C[C@H]4C[C@@H](C3)c3cccc(=O)n3C4)c(=O)oc2c1	-2	.	.	.	.	.	.
O=C1c2cccc3c(N4CCCCC4)ccc(c23)C(=O)N1c1ccccc1O	-5	-11	-23	1	-3	-1	.
COc1ccc(-c2nn(-c3ccccc3)cc2/C=C(\C#N)C(N)=O)cc1[N+](=O)[O-]	2	39	16	1	-1	0	.
COC(=O)c1ccc(CSc2ncnc3sc(C)c(C)c23)o1	20	59*	14	0	-2	0	.
O=C1CC(/C=C/c2ccc(Cl)cc2)=Nc2ccccc2N1	6	-8	12	77*	-7	-1	1
Cc1[nH]n(-c2ccccc2)c(=O)c1C=NC1CCCCCC1	-6	-21	-6	80*	1	3	34
CCc1cc(=O)[nH]c(SCC(=O)N2CCC(Cc3ccccc3)CC2)n1	1	.	.	.	.	.	.
Cc1cnc(NC(=O)c2ccc(OCC3CCCO3)cc2)s1 (stereo not given)	7	5	3	75*	1	38	75*
CC1(C)CC(=O)C(C=Nc2ccc(O)c(N=CC3=C(O)CC(C)(C)CC3=O)c2)=C(O)C1	17	-32	20	-1	0	-1	.
CCC(CO)Oc1cc(NC(=O)c2ccccc2)c2ncn(C(C)C)c2c1 (stereo not given)	2	.	.	.	.	.	.
CCOc1cc(/C=N/Nc2nc3ccccc3[nH]2)cc(Br)c1OCC(=O)N(C)C	2	-100	20	78*	-1	43	58*
Cc1ccc(Nc2cc(C)nn2-c2nc(C)cc(=O)[nH]2)cc1	11	-67	-96	78*	0	9	53*
CCc1ccc2cccc3c2c1N=CN3C	-1	.	.	.	.	.	.
FC(F)(F)c1cnc2c(-c3ccccc3)n[nH]c2c1	.	-11	10	77*	0	4	17
O=C(OCCOc1cccc(Cl)c1)c1cc(S(=O)(=O)N2CCOCC2)ccc1F	-8	.	.	.	.	.	.
CC(C)(C)SCCNC(=O)CSCc1ccc([N+](=O)[O-])cc1	4	-11	-9	0	-1	1	.
CN1C2C=C3C(C#N)=C(N)C(C#N)(C#N)[C@@H](c4cccc(F)c4)[C@@H]3C1CC2 (stereo not given in full)	27	-14	12	0	0	-1	.
CC1(C)CC(=O)C2=C(C1)Oc1nc3ccccc3cc1C2C(C#N)C#N (stereo not given)	14	-1	21	90*	0	-12	2
CC(=O)N1CCc2ccc(NC(=O)c3c(-c4c(Cl)cccc4Cl)noc3C)cc21	-3	-9	11	0	.	-7	.
CCCCN1C(=O)/C(=C(/C#N)C(=O)N2CCCC2)c2ccccc21	3	-20	-4	1	.	-3	.
O=C(c1ccco1)N1CCN(C(=O)c2cc(-c3ccncc3)nc3ccc(Br)cc23)CC1	6	.	.	1	.	-4	.
SMILES	MCL1-BIM inh	Mcl1-Bid inh	Mcl1-Noxa inh	zVAD death inh	Mcl-1 Bim block	TNF death inh	zVAD death conf
CCOC1=C/C(=C/c2c(N)n3oc(C)cc3nc2=O)C=CC1=O	-2	-42	24	0	1	0	.
C(=N\Nc1nc2ccccc2s1)/c1ccco1	5	-15	23	94*	-1	17	49
CC(C)OCCCNC(=S)Nc1ccc(S(N)(=O)=O)cc1	0	-59	20	75*	-20	3	2
O=C(OCn1ncc(Cl)c(Cl)c1=O)c1ccc(F)cc1	5	-4	9	78*	3	-25	53*
COc1ccc(N(C(=O)Cn2nnc(-c3ccccc3F)n2)C(C(=O)NCC2CCCO2)c2ccc(Cl)cc2)cc1 (stereo not given)	-3	10	18	1	-1	2	.
Cc1ccc(CN2CCS(=O)(=O)CC2)o1	-9	-23	10	83*	-7	14	5
CCCNC(=O)c1c(N)n(-c2cccc(OC)c2)c2nc3ccccc3nc12	6	-1	16	77*	0	-5	12
NNC(=O)c1ccc(-c2cccc([N+](=O)[O-])c2)o1	0	-23	13	2	0	0	.
Cc1ccc(NC2=C(Cl)C(=O)OC2OC(=O)c2ccco2)c(C)c1 (stereo not given)	-6	1	16	-1	4	-9	.
O=C1C(Cl)=C(N2CCCCCC2)C(=O)N1c1ccc(Cl)cc1	-4	.	.	.	.	.	.
Nc1c(C(=O)NCC2CCCO2)c2nc3ccccc3nc2n1-c1ccccc1 (stereo not given)	14	3	14	86*	-1	-9	33
C=CCn1c(SCC(=O)Nc2ccc(N3CCOCC3)cc2)nnc1-c1ccncc1	-3	.	.	.	.	.	.
C#CCOCCOCCOCCNc1nc(N2CCN(C(=O)[C@H](CCC(=O)O)n3cc(C(N)Cc4ccc(O)cc4)nn3)CC2)nc(N2CCN(C(=O)[C@H](Cc3ccc(O)cc3)n3cc(C(N)CC(C)C)nn3)CC2)n1 (stereo not given in full)	.	-9	18	0	.	-1	.
CCOC(=O)/C=C1\Nc2ccccc2OC1=O	7	-34	14	94*	4	10	3
O=C(COC(=O)c1ccccc1NC(=O)c1ccco1)Nc1ncc(Cl)cc1Cl	-3	-6	27	0	-2	0	.
c1ccc(-n2cnc3cc(NCc4ccccn4)ccc32)cc1	6	43	41	76*	0	-1	63*
CC(NS(=O)(=O)c1ccccc1)C1CC2CCC1C2 (stereo not given)	3	.	.	.	.	.	.
C=CCn1c(SCC(=O)c2ccc(O)c(O)c2)nnc1-c1cccc(C)c1	24	.	.	.	.	.	.
COc1cc(OC)cc(-c2c(C#Cc3ccsc3)c3cc(-c4cccc5[nH]ccc45)ccc3n2C)c1	1	.	.	.	.	.	.
Nc1[nH]nc2ncc3cc4ccccc4nc3c12	20	-21	23	82*	11	-3	37
O=[N+]([O-])c1cc(Cl)c2cccnc2c1O	11	-72	-19	2	0	-1	.
CCOc1ccc(NC(=O)CSC2=NCCN2)cc1	12	-13	26	5	0	-1	.
COc1ccc(NC(=O)Nc2ccccn2)cc1OC	12	-3	0	76*	.	8	35
